From PubChem BioAssay (NCATS)
Records with an inconclusive call do not appear. Activity calls are given as the source filed them. Unless noted, calls follow the shape of the dose curve; as a rule, active = well fitted curve in either direction with a large enough effect (not every such curve was filed as active); inconclusive = small, poorly fitted or top-dose-only effect, or another doubt; inactive = flat fitted curve, though single readings scatter.

Assays:
[1] = target: Lysosomal acid glucosylceramidase (Homo sapiens) (UniProt P04062); test: Glucocerebrosidase-p2 (AID 348; in the data active = potency below about 10 µM; also: potency is read from the fitted curve at half-maximal effect); conditions: purified GBA, blue fluorogenic substrate, 40 min
Lysosomal acid glucosylceramidase (Homo sapiens), sequence (P04062 whole entry, looked up): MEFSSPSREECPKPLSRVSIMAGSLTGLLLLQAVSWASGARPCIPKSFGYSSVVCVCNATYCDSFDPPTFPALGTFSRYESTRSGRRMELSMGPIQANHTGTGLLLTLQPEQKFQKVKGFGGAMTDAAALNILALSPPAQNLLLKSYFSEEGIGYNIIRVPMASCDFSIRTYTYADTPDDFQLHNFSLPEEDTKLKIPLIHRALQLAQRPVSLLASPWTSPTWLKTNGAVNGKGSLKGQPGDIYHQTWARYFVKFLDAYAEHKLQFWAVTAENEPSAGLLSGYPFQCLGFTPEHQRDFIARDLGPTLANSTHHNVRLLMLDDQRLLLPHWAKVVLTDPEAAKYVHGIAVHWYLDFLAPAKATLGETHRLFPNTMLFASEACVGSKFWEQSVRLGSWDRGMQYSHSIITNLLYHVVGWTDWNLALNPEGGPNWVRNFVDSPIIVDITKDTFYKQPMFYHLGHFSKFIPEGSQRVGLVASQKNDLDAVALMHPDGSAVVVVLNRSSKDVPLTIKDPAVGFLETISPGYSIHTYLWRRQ
How it was run: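 Normal human glucocerebrosidase (0.2 nM) with blue fluorogenic substrate (80 uM final) in citrate/phosphate pH 5.9 with 10mM sodium taurocholate, 0.01% tween-20; 40 min RT, NaOH/glycine stop; fluorescence Ex 365/Em 440; AC50 from a titration from 0.6 nM upwards.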

[2] = AP1 Signaling Pathway (AID 357); conditions: ME-180 AP-1-bla reporter, EGF-induced, beta-lactamase ratio, 5 h; at 7.69 µM (top of the series) unless noted;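 also: ME-180 reporter cells stimulated with EGF at its EC50 level; % is scaled to controls: 0 for no effect and ±100 for the full control effect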
How it was run: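 Read-out was the 460nm/530nm emission ratio (excitation 405nm) after CCF4 loading for 2.5 hours at room temperature. Cells carried an AP-1-driven beta-lactamase reporter, were stimulated with EC50 EGF plus compound for 5 hours, and AC50 values came from titrations.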

[3] = target: Cytochrome P450 1A2 (Homo sapiens) (UniProt P05177); test: p450-cyp1a2 (AID 410; calls by dose curve; also: potency is read from the fitted curve at half-maximal effect;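 as to activity change, negative = inhibition: -100% = full effect of reference inhibitor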); conditions: recombinant CYP1A2, luciferin-ME demethylation, luminescence; series mostly up to 57 µM
Cytochrome P450 1A2 (Homo sapiens), sequence (P05177 whole entry, looked up): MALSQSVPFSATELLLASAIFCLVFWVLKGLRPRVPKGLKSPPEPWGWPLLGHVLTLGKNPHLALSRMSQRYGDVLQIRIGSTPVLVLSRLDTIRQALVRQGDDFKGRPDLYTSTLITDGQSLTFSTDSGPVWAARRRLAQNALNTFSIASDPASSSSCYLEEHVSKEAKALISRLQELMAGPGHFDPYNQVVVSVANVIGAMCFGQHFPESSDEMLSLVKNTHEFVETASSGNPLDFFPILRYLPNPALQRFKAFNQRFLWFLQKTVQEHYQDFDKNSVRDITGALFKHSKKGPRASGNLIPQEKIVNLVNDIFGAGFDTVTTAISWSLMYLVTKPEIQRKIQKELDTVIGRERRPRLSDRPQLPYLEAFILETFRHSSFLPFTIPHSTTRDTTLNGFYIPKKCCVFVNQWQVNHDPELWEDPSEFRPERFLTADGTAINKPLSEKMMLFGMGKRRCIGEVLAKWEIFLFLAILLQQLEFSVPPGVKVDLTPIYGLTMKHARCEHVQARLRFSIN
How it was run: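 O-Demethylation of luciferin 6' methyl ether by human CYP1A2 is monitored as luciferase luminescence. Substrate sits at Km (100uM); enzyme is 20nM. Values are scaled to 57 uM furafylline as maximal inhibition.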

[4] = NFAT Signaling Pathway (AID 444); conditions: Jurkat NFAT-bla M1, carbachol, beta-lactamase ratio, 5 h; at 7.69 µM (top of the series) unless noted;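 also: carbachol stimulus at about its EC50 of 1 µM final; % is scaled to controls: 0 for no effect and ±100 for the full control effect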
How it was run: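 Jurkat cells carrying an NFAT-driven β-lactamase reporter and co-transfected muscarinic M1 receptor were treated with compound plus carbachol (1 uM final, an EC50 level) for 5 h at 37 °C. CCF4 loading followed for 1 h at RT; 460/530 nm ratio gave %activity.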

[5] = Stat Signaling Pathway (AID 446); conditions: ME-180 (cervical carcinoma) SIE beta-lactamase reporter, IL-6 stimulated, 5 h; at 7.69 µM (top of the series) unless noted;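 also: ME-180 cervical cancer cells given 40 pM IL-6 alongside compound; SIE-controlled beta-lactamase reporter measured as 460/530 nm FRET emission ratio; % is scaled to controls: 0 for no effect and ±100 for the full control effect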
How it was run: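 Compound effects on IL-6-induced STAT reporter activity were measured in ME-180 cells. After overnight culture, cells were co-treated with 40 pM IL-6 for 5 hrs before beta-lactamase substrate loading at room temperature.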

[6] = target: Glucocorticoid receptor (Homo sapiens) (UniProt P04150); test: GR-EFC Redistribution (AID 451; calls by dose curve; also: potency is read from the fitted curve at half-maximal effect); conditions: CHO-K1 GR-EFC translocation, beta-gal luminescence, 2 h
Glucocorticoid receptor (Homo sapiens), sequence (P04150 whole entry, looked up, the tested form may be a part): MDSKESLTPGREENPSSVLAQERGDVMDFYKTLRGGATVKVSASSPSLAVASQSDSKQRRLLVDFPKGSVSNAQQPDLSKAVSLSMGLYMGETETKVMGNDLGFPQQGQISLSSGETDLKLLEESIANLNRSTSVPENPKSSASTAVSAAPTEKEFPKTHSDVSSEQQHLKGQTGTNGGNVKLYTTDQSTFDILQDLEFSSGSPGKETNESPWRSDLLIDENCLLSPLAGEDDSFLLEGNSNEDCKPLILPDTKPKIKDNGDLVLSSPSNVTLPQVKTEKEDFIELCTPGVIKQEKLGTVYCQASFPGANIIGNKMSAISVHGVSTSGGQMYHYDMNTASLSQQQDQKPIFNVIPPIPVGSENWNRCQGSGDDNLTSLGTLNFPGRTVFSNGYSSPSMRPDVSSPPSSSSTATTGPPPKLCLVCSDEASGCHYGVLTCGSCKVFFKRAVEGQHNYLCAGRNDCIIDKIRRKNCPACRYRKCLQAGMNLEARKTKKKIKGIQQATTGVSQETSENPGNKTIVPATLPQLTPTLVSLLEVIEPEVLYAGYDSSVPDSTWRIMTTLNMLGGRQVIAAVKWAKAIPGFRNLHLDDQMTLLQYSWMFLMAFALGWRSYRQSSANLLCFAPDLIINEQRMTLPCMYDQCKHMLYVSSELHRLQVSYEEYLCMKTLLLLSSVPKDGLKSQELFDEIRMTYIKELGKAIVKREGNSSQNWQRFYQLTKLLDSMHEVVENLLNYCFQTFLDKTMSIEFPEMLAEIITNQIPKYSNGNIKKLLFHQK
How it was run: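 CHO-K1 cells stably expressing nuclear-localized β-gal enzyme acceptor and GR fused C-terminally to the enzyme donor fragment; ligand-driven nuclear translocation restores β-gal by complementation. Compounds titrated up to 46 uM final, 2 h at 37 °C; luminescence read.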

[7] = target: Mitogen-activated protein kinase 10 (Mus musculus) (UniProt Q61831); test: JNK3 AlphaScreen Assay (AID 530); conditions: JNK3 lysate, c-Jun phosphorylation; series mostly up to 57.1 µM;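 also: kinase came from lysate of stimulated human HepG2 cells; signal reports phosphorylation of biotinylated GST-cJun 1-79 at Ser73 with 10 µM ATP; % is scaled to controls: 0 for no effect and ±100 for the full control effect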
How it was run: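 Phosphorylation of biotinylated GST-cJun(1-79) at Ser73 is measured by AlphaScreen proximity luminescence. Enzyme is JNK3 in HepG2 lysates activated with interleukin-1beta and tumor necrosis factor alpha; ATP is 10 uM final.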

[8] = target: 3',5'-cyclic-AMP phosphodiesterase 4B (Homo sapiens) (UniProt Q07343); test: qHTS Assay for Inhibitors of PDE-IV (AID 607; active = well fitted activation curve with a large enough effect in the main read-out, with a control signal flat, not every such curve was filed as active; also: % of control where 0% means no effect); conditions: HEK293 ACTOne CNG channel cells, membrane potential fluorescence; series mostly up to 22.9 µM
3',5'-cyclic-AMP phosphodiesterase 4B (Homo sapiens), sequence (Q07343 whole entry, looked up): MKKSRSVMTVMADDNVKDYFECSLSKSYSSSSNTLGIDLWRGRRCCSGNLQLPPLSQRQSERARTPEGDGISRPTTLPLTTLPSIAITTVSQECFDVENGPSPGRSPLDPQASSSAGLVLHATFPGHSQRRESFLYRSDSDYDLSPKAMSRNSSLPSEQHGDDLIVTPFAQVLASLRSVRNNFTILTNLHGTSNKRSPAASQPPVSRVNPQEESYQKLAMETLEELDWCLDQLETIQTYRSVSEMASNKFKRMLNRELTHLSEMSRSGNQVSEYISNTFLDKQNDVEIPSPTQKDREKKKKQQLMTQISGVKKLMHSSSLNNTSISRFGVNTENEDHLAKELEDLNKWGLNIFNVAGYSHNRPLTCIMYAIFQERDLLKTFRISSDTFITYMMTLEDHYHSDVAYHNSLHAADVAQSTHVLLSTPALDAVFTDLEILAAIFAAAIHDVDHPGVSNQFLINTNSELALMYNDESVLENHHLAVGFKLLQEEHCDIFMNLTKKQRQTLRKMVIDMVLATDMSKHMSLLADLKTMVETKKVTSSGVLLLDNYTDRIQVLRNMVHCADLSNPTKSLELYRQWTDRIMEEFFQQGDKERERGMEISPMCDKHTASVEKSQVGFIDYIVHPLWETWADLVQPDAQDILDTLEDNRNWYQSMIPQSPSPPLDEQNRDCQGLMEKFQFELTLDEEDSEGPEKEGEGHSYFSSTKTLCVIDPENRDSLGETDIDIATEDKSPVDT
How it was run: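 ACTOne HEK293 cells carry a modified cAMP-gated CNG channel and express endogenous PDE4; plated 1000 cells/well, compounds up to 22.9 uM final. Membrane-potential dye fluorescence (ex 535/em 590) was read; parental cells received 10 uM forskolin + 100 uM RO 20-1724.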

[9] = qHTS Assay for Lipid Storage Modulators (AID 1519; calls by dose curve); conditions: Drosophila S3 cells, BODIPY lipid droplet/cell ratio, laser cytometry, cells loaded with oleic acid; for activity change, negative = inhibition: at 57.5 µM (top of the series)
How it was run: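 Cells seeded at 5,000 per well were treated with compounds over a concentration series and loaded with oleic acid (400 uM, as added). Lipid droplet fluorescence (488 nm excitation, 500-530 nm channel) was read by laser-scanning cytometry and normalized to 20 uM Triacsin C.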

[10] = Primary qHTS for small molecule stabilizers of the endoplasmic reticulum resident proteome: Secreted ER Calcium Modulated Protein (SERCaMP) assay (AID 1508630; active = well fitted curve in the direction sought with a large enough effect; an effect the other way counts as inactive or inconclusive; also: % is scaled to controls: 0 for no effect and ±100 for the full control effect); conditions: SH-SY5Y GLuc-SERCaMP (Gaussia luciferase released on ER calcium loss) secretion, thapsigargin, luminescence; series mostly up to 38.4 µM
How it was run: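 The SH-SY5Y reporter protocol was run at 3 concentrations up to 38.3 uM (primary) or 11 concentrations (follow-up): 16 h compound, 100 nM thapsigargin for 4 h, then extracellular luciferase luminescence.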

[11] = target: Cytochrome P450 3A4 (Homo sapiens) (UniProt P08684); test: qHTS Assay for Inhibitors and Substrates of Cytochrome P450 3A4 (AID 884; active = well fitted curve in the direction sought with a large enough effect; an effect the other way counts as inactive or inconclusive; also: potency is read from the fitted curve at half-maximal effect; nearly all actives have a fitted effect of over 50% in size); conditions: recombinant CYP3A4, Luciferin-PPXE luminescence; series mostly up to 57.1 µM
Cytochrome P450 3A4 (Homo sapiens), sequence (P08684 whole entry, looked up): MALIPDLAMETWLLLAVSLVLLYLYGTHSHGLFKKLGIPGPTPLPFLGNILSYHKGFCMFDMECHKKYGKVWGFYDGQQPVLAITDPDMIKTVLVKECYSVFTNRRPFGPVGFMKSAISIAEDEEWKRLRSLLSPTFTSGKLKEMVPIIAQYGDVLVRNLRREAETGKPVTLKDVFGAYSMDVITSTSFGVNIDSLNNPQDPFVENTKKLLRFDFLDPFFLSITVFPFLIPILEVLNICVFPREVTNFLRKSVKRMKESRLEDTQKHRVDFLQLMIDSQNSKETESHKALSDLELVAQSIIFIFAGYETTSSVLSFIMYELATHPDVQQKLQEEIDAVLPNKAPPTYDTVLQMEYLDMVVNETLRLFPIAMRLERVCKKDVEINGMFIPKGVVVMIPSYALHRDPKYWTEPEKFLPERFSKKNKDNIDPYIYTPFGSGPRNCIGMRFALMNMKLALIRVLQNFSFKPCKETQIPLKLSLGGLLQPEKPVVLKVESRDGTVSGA
How it was run: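 Luminescent readout of luciferin produced by CYP3A4 (20 nM) dealkylation of Luciferin-PPXE, 25 uM (its KM). NADPH-driven reaction ran 60 min at RT after 10 min compound preincubation; data scaled to 57 uM ketoconazole as 100% inhibition.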

[12] = target: Cytochrome P450 3A4 (Homo sapiens) (UniProt P08684); test: qHTS Assay for Activators of Cytochrome P450 3A4 (AID 885; active = well fitted curve in the direction sought with a large enough effect; an effect the other way counts as inactive or inconclusive; also: nearly all actives have a fitted effect of over 65% in size); conditions: recombinant CYP3A4, Luciferin-PPXE luminescence, 60 min; series mostly up to 57.1 µM
How it was run: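 CYP3A4 activity: Luciferin-PPXE O-dealkylation, 25uM substrate, 200mM KPO4, RT throughout. Read-out is luciferase luminescence; higher values reflect activation.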

[13] = target: Cytochrome P450 2C19 (Homo sapiens) (UniProt P33261); test: qHTS Assay for Inhibitors and Substrates of Cytochrome P450 2C19 (AID 899; active = well fitted curve in the direction sought with a large enough effect; an effect the other way counts as inactive or inconclusive; also: potency is read from the fitted curve at half-maximal effect; nearly all actives have a fitted effect of over 60% in size); conditions: recombinant CYP2C19, luciferin-H EGE luminescence; series mostly up to 57.1 µM
Cytochrome P450 2C19 (Homo sapiens), sequence (P33261 whole entry, looked up): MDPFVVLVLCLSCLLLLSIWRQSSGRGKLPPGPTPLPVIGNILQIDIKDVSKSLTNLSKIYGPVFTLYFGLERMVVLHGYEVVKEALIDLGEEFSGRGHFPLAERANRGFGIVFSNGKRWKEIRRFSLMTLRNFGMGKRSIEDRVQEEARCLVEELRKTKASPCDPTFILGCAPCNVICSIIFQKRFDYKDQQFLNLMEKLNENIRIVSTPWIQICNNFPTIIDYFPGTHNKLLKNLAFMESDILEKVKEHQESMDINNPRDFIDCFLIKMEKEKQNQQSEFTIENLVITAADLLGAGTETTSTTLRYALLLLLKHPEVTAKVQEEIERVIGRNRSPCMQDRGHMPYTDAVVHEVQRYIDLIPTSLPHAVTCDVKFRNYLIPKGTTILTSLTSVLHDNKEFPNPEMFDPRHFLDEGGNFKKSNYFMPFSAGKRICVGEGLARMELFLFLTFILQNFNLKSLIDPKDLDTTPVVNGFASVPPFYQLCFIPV
How it was run: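 Human CYP2C19 (5nM) with Luciferin-H EGE at 10uM (its KM) in 50mM KPO4 was preincubated with compound for 10 min at 37C. NADPH regeneration started a 60 min 37C reaction. Luciferin was read by luminescence, normalized to 57uM ketoconazole.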

[14] = Confirmation and Secondary Assay for Modulators of Hemoglobin Beta Chain Splicing at IVS2 654 locus (AID 910; active = well fitted curve in the direction sought with a large enough effect; an effect the other way counts as inactive or inconclusive;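 also: per-well total GFP intensity by laser scanning cytometry after 2-day treatment; % of control where 0% means no effect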); conditions: HeLa EGFP-654 splicing reporter, GFP fluorescence, 48 h; series mostly up to 38.3 µM
How it was run: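 HeLa cells stably carrying EGFP interrupted by mutant beta-globin IVS2-654 intron (CMV-driven) were treated with compound for 2 days at 37C; corrected splicing was scored as total peak GFP intensity per well (488 nm excitation, 500-520 nm emission).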

[15] = Confirmation and Secondary Assay for Modulators of Hemoglobin Beta Chain Splicing at IVS2 705 locus (AID 930; active = well fitted curve in the direction sought with a large enough effect; an effect the other way counts as inactive or inconclusive;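 also: HeLa cells stably expressing the EGFP-705 splicing reporter; GFP fluorescence per well restored by corrected splicing of the IVS2-705 intron in EGFP; % of control where 0% means no effect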); conditions: HeLa EGFP-705 splicing reporter, GFP fluorescence, 48 h; series mostly up to 38.3 µM
How it was run: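 Splice-correction reporter: EGFP cDNA split by beta-globin intron 2 bearing the 705 mutation, stably in HeLa. Compound incubation 2 days, 37C; fluorescent objects 5-250 µm summed per well.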

[16] = target: Ubiquitin carboxyl-terminal hydrolase 1 (Homo sapiens) (UniProt O94782); test: Inhibitors of USP1/UAF1: Pilot qHTS (AID 504865; active = well fitted curve in the direction sought with a large enough effect; an effect the other way counts as inactive or inconclusive; also: nearly all actives have a fitted effect of over 35% in size; also: potency is read from the fitted curve at half-maximal effect); conditions: purified USP1/UAF1, Ub-rhodamine cleavage fluorescence; series mostly up to 54.9 µM
Ubiquitin carboxyl-terminal hydrolase 1 (Homo sapiens), sequence (O94782 whole entry, looked up): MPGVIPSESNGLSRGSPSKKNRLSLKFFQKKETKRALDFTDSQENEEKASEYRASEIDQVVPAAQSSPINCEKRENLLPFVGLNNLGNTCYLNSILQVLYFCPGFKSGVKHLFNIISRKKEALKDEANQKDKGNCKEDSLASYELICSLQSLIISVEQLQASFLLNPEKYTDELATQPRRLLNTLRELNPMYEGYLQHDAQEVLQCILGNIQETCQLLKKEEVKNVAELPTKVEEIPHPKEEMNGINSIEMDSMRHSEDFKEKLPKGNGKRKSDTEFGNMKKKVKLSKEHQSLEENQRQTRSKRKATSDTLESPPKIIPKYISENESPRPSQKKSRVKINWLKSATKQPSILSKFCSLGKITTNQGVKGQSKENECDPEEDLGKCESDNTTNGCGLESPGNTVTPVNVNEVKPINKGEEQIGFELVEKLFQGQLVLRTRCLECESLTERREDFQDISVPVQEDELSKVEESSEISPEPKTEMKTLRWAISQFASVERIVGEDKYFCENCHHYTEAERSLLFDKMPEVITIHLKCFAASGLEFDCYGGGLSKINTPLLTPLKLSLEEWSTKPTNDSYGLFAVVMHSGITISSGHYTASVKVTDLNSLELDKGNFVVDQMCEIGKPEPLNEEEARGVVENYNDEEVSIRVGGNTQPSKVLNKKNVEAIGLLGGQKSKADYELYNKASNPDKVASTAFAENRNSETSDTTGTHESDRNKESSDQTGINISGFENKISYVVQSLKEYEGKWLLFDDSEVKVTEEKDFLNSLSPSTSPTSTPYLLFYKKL
How it was run: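 USP1/UAF1 complex at 1 nM preincubated 15 min at room temperature with compound, then Ub-Rho substrate added at 150 nM final. Fluorescence (480/540 nm) read kinetically in 50 mM HEPES pH 7.8, 0.5 mM EDTA, 1 mM TCEP, 0.1 mg/ml BSA, 0.01% Tween-20.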

[17] = measured here: cell count channel max response
[18] = measured here: lipid channel max response

| Compound | Potency [1] | activity change, negative = inhibition [2] | Potency [3] | activity change, negative = inhibition [4] | activity, negative = inhibition [5] | Potency [6] | outcome [7] | Potency [8] | activity change, negative = inhibition [9] | max response [9, 17] [%] | max response [9, 18] [%] | Potency [10] | Potency [11] | Potency [12] | Potency [13] | outcome [14] | outcome [15] | Potency [16] |
| --- | --- | --- | --- | --- | --- | --- | --- | --- | --- | --- | --- | --- | --- | --- | --- | --- | --- | --- |
| CC(=O)N1CCC2(CCN(Cc3nccs3)CC2)CC1 | > 11.4 µM (inactive) | 3.58% (inactive) | inactive | -2.08% (inactive) | 17% (inactive) | > 46 µM (inactive) | inactive | inactive | -0.294% (inactive) | 3.24 | 5.77 | inactive | – | – | – | – | – | – |
| CC(=O)N1CCC2(CCN(Cc3cc(C(F)(F)F)cc(C(F)(F)F)c3)CC2)CC1 | > 11.4 µM (inactive) | -20.5% (inactive) | 15.8 µM (active) | -19.4% (inactive) | 8.31% (inactive) | > 46 µM (inactive) | inactive | inactive | 2.13% (inactive) | 6.37 | 10.7 | inactive | – | – | – | – | – | – |
| COCC(=O)N1CCC2(CC1)CN(C(=O)Nc1ccc(OC)cc1)C2 | > 11.4 µM (inactive) | -2.15% (inactive) | inactive | 21.1% (inactive) | 2.17% (inactive) | > 46 µM (inactive) | inactive | inactive | 3.11% (inactive) | 23 | 29.3 | inactive | – | – | – | – | – | – |
| CC(=O)N1CCC2(CCN(Cc3ccncc3)CC2)CC1 | > 11.4 µM (inactive) | 5.96% (inactive) | inactive | -0.25% (inactive) | -6.6% (inactive) | > 46 µM (inactive) | inactive | inactive | 2.82% (inactive) | 7.01 | 14.4 | inactive | – | – | – | – | – | – |
| CC(C)CN1CCC2(CC1)CCN(C(=O)c1csnn1)CC2 | > 11.4 µM (inactive) | -3.75% (inactive) | inactive | -21.7% (inactive) | -16.4% (inactive) | > 46 µM (inactive) | inactive | inactive | -1.92% (inactive) | -3.14 | -1.99 | inactive | – | – | – | – | – | – |
| CS(=O)(=O)N1CCC2(CCCN(C(=O)Nc3ccccc3)C2)CC1 | > 11.4 µM (inactive) | -5.5% (inactive) | 15.8 µM (active) | 11% (inactive) | 3.16% (inactive) | > 46 µM (inactive) | inactive | inactive | 1.48% (inactive) | 3.7 | 9.01 | inactive | – | – | – | – | – | – |
| CN1CC[C@@]2(CCCN(C(=O)c3cccc(F)c3)C2)C1 | > 11.4 µM (inactive) | -5.96% (inactive) | inactive | -2.53% (inactive) | -8.35% (inactive) | > 46 µM (inactive) | inactive | inactive | 3.45% (inactive) | 3.46 | 12.3 | inactive | – | – | – | – | – | – |
| COC(=O)N1CCC[C@@]2(CCN(C(=O)Nc3cccc(C#N)c3)C2)C1 | > 11.4 µM (inactive) | -12.4% (inactive) | inactive | 19.3% (inactive) | 6.31% (inactive) | > 46 µM (inactive) | inactive | inactive | 6.94% (inactive) | 4.39 | 15.8 | inactive | – | – | – | – | – | – |
| FC(F)(F)c1cc(CN2CC3(CCNCC3)C2)cc(C(F)(F)F)c1 | > 11.4 µM (inactive) | -6.77% (inactive) | inactive | 10.6% (inactive) | 3.31% (inactive) | > 46 µM (inactive) | inactive | inactive | -2.16% (inactive) | -18 | -13.5 | inactive | – | – | – | – | – | – |
| CC(=O)N1CCC[C@@]2(CCN(c3ncccn3)C2)C1 | > 11.4 µM (inactive) | 2.25% (inactive) | inactive | 13.2% (inactive) | -10.4% (inactive) | > 46 µM (inactive) | inactive | inactive | 2.8% (inactive) | 18.6 | 25.4 | inactive | – | – | – | – | – | – |
| c1cncc(CNc2ncncc2-c2ccc3c(c2)OCO3)c1 | > 11.4 µM (inactive) | -3.33% (inactive) | 0.398 µM (active) | 6.22% (inactive) | 0.562% (inactive) | > 46 µM (inactive) | inactive | inactive | 8.63% (inactive) | 10.5 | 22.7 | inactive | 0.398 µM (active) | inactive | 0.199 µM (active) | inactive | inactive | inactive |
| COc1ncc2ncc(=O)n(C)c2n1 | > 11.4 µM (inactive) | -3.14% (inactive) | 12.6 µM (active) | 2.1% (inactive) | -12.1% (inactive) | > 46 µM (inactive) | inactive | inactive | 6.15% (inactive) | 14.9 | 24.1 | inactive | – | – | – | – | – | – |
| COc1cccc(-c2nccc(NCc3cccc(C)c3)n2)c1 | > 11.4 µM (inactive) | -15.4% (inactive) | 0.316 µM (active) | -2.73% (inactive) | -25.6% (inactive) | > 46 µM (inactive) | inactive | inactive | 7.01% (inactive) | -6.39 | -3.6 | inactive | 3.98 µM (active) | inactive | 6.31 µM (active) | inactive | inactive | 35.5 µM (active) |
